# DT40 TDP1 no CPT = qHTS for Inhibitors of human tyrosyl-DNA phosphodiesterase 1 (TDP1): qHTS in cells in absence of CPT | DT40 Tdp1-/- hTDP1 cells, no CPT, ATP luminescence, 48 h | Potency, µM (highest dose often 46.2 µM), for inactives: top-dose activity change, negative = growth inhibition, hits mostly inhibitors | hit rate 15% among 420,000; also: potency is read from the fitted curve at half-maximal effect; % is scaled to controls: 0 for no effect and ±100 for the full control effect; nearly all actives have a fitted effect of over 55% in size
#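 A cellular qHTS used chicken DT40 cells lacking endogenous Tdp1 but carrying stably transfected human TDP1. Compounds were applied without camptothecin, and cell growth kinetics were judged by ATP-dependent luminescence after ≥48 hr.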
# DT40 TDP1 CPT = qHTS for Inhibitors of human tyrosyl-DNA phosphodiesterase 1 (TDP1): qHTS in cells in presence of CPT; chicken DT40 Tdp1-/-;hTDP1 cells + 20 nM CPT, ATP luminescence, 48 h; Potency, µM (series often up to 46.2 µM), for inactives: at the top dose activity change, negative = growth inhibition, actives largely listed as inhibitors; hit rate 12% among 420,000; AID 686979, 2013; also: potency is read from the fitted curve at half-maximal effect; % is scaled to controls: 0 for no effect and ±100 for the full control effect; nearly all actives have a fitted effect of over 55% in size
#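 Chicken DT40 Tdp1-/- cells stably complemented with human TDP1 were seeded at 400 cells/well in medium containing 20 nM camptothecin, exposed to pin-transferred compounds, and grown at 37 °C for at least 48 hr. Viability was read as ATP luminescence.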
# MCF10A rereplic = A quantitative high throughput screen for small molecules that induce DNA re-replication in MCF 10a normal breast cells; MCF 10A DNA re-replication, Hoechst nuclear intensity, 48 h; Potency, µM (doses to about 46.1 µM), for the others: at the highest dose activity, positive = re-replication, most hits filed as activators; hit rate 2.9% among 350,000; AID 624296, 2012; also: potency is read from the fitted curve at half-maximal effect; % of control where 0% means no effect; nearly all actives have a fitted effect of over 50% in size
# Chronic BCR inh = qHTS Assay to Find Inhibitors of Chronic Active B-Cell Receptor Signaling. Potency, µM (highest dose often 46.1 µM), for inactives: at the top dose activity change, negative = inhibition, hits mostly inhibitors. hit rate 0.05% among 340,000. ABC-DLBCL IkBa-CBG/CBR reporter, luminescence ratio, 4 h; active = well fitted inhibition curve with a large enough effect in the signal ratio, with a control signal flat, not every such curve was filed as active; inconclusive = small, poorly fitted or top-dose-only effect, or effect the other way, or a change in a side signal; the % refers to the signal ratio;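 also: potency is read from the fitted curve at half-maximal effect; plate controls were basal doxycycline-induced cells for no effect and cells given 10 µM MG132 for full effect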
#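 TMD8 human ABC-DLBCL cells with doxycycline-inducible IκBα–green luciferase fusion and unfused red luciferase, in 0.5% FBS medium; compounds up to 46 uM, 4 h at 37C. Green/red luminescence ratio, filter-overlap corrected, fitted to concentration-response curves.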
# SW480 rereplic = A quantitative high throughput screen for small molecules that induce DNA re-replication in SW480 colon adenocarcinoma cells; Potency, µM (highest dose often 46.1 µM), for inactives: at the highest dose re-replication activation, usual class: activators; SW480 DNA re-replication, Hoechst DNA content imaging, 48 h; hit rate 1.8% among 340,000; also: potency is read from the fitted curve at half-maximal effect; % of control where 0% means no effect; nearly all actives have a fitted effect of over 55% in size
#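 Image-based DNA-content assay: after two days of treatment, nuclei were labelled with the DNA dye Hoechst and imaged, and hits were compounds raising the count of nuclei showing high fluorescence intensity.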
# IL-1B inflam inh = qHTS for Inhibitors of Inflammasome Signaling: IL-1-beta AlphaLISA Primary Screen | THP-1 LPS/ATP IL-1B secretion, AlphaLISA, 16 h; stronger effect = lower value | activity change, % at 57.5 µM | hit rate 4.7% among 360,000 | AID 743279, 2014; in the data active = activity change below about -50%; inconclusive = mostly about -30% to -49%; also: % is scaled to controls: 0 for no effect and ±100 for the full control effect
#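 Secreted IL-1B measured by AlphaLISA bead assay after 16 h compound exposure of THP-1 cells; compounds (final up to 57.5 uM) added 1 h before LPS (250 ng/mL) and ATP (1.25 mM) stimulation; lower signal means less secretion.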
# * hit, by the source's call; u = inconclusive; x = no result shown; ! = a repeat was not active; [ ] = dose if it differs, or a comment. Sampled rows, rich in hits. Any-hit rate of the full collection: about 19%. Unless noted, calls follow the shape of the dose curve; as a rule, active = well fitted curve in the direction sought with a large enough effect; inconclusive = small, poorly fitted or top-dose-only effect, or another doubt; inactive = no such curve, though single readings can be large; an effect the other way counts as inactive or inconclusive.
SMILES,DT40 TDP1 no CPT,DT40 TDP1 CPT,MCF10A rereplic,Chronic BCR inh,SW480 rereplic,IL-1B inflam inh
O=C(CCCSc1ccccc1)Nc1nc(-c2ccccn2)cs1,16µM*,29µM*,-10%,21%,-5%,30
COc1cccc(C(=O)N(Cc2nc(-c3ccc(Cl)cc3)no2)C(C)C)c1OC,21µM*,18µM*,x,x,x,x
CCOC(=O)c1ccc(CNC(=O)C2CCCCC2C(=O)OCC(F)(F)F)o1 (centres undefined),-4%,-10%,0%,4%,6%[9.22 µM],5
COC(=O)C1=C(C)N(Cc2ccccc2)C(=O)N[C@H]1c1cccc(F)c1,-27%,-18%,8%,x,-24%,3
Cc1c(NC(=O)C(C)OC(=O)/C=C/c2ccc(OC(F)F)cc2)c(=O)n(-c2ccccc2)n1C (centres undefined),-4%,-2%,5%,-2%,-3%,-6
COc1ccc(CNC(=O)C2CC(C)=C(C)CC2C(=O)O)cc1 (centres undefined),9.2µM*,9.2µM*,0%,11%,-13%,17
Cc1ccc(S(=O)(=O)c2cn(Cc3ccccc3)c3cc(N4CCCC4)c(F)cc3c2=O)cc1,5.8µM*,5.8µM*,x,x,x,x
CCc1ccc(CNC(=O)c2ccc(CSc3nc4ccncc4n3Cc3ccc(OC)cc3)cc2)cc1,u,23µM*,x,x,x,x
Cc1ccc(-c2c(C(=O)NNC(=S)NCC3CCCO3)csc2C)cc1 (centres undefined),0.46µM*,u,17%,u,-80%,-8
CCOC(=O)c1sc(NC(=O)C2CC(=O)N(c3ccc(C)cc3)C2)nc1C (centres undefined),-36%,-7%,20%,-1%,4%,-18
CCOC(=O)c1c(C)[nH]c(C)c1C(=O)COC(=O)/C=C/c1ccc(OC)cc1,8.2µM*,7.3µM*,8%,u,16µM*,9
Cc1ccc2c(c1)c(=O)c1ccccc1n2CCCC(=O)Nc1cc(Cl)ccc1C,16µM*,u,x,x,x,x
N#Cc1ccc(OCc2nnc(SCC(=O)c3ccccc3)n2-c2ccccc2)cc1,u,23µM*,u,11%,-3%,-19
COc1ccc(NS(=O)(=O)c2ccc(N3CCOCC3)c(NC(=O)c3ccccc3Cl)c2)cc1,u,-15%,u,-2%,u,0
COc1cc(N(C)C)ccc1/C=C1\C=Cc2ccccc21,16µM*,u,x,x,x,x
O=C(Nc1cc(S(=O)(=O)N2CCOCC2)ccc1N1CCCCC1)c1ccc(Cl)cc1,13µM*,18µM*,7%,3%,11%,-5
Cc1nc2ccccc2c2c(N)c3ccccc3n12,21µM*,u,0%,21%,u,0
Cc1[nH]c(=O)c(C#N)cc1-c1ccncc1,0.06µM*!,u,-15%,-16%,u,-7
N#Cc1nc(COc2ccccc2)oc1N1CCC(Cc2ccccc2)CC1,u,u,-1%,0%,14%,-55*
COc1ccc(-n2cc(C(=O)N(CCN(C)C)Cc3ccccc3)c3ccccc3c2=O)cc1,u,-27%,x,x,x,x
COc1ccc(CC(=O)Nc2sc3c(c2C(N)=O)CCCC3)cc1OC,18µM*,u,7%,0%,2%,-2
Cc1nnc(NC(=O)c2oc3ccccc3c2C)s1,-1%,u,9%,u,23%,65
Cc1c[n+]([O-])cc(C)c1[N+](=O)[O-],-16%,-2%,1%,x,-7%,-6
Cc1cccc(NC(=O)Nc2cc(C)cc(C)n2)c1,-33%,12%,-3%,u,-12%,11
Cc1ccc(OCc2nc(C#N)c(N3CCN(Cc4ccccc4)CC3)o2)cc1,u,18µM*,2%,0%,-23%,-29
SMILES,DT40 TDP1 no CPT,DT40 TDP1 CPT,MCF10A rereplic,Chronic BCR inh,SW480 rereplic,IL-1B inflam inh
Cc1cc(C)c2c(CN3CCCCC3)cc(=O)oc2c1,-19%,4%,-1%,0%,5%,1
C[C@H]1CN([C@@H](C)CO)C(=O)CCCn2nncc2CO[C@@H]1CN(C)S(=O)(=O)c1ccc(-c2ccccc2)cc1,-7%,10%,x,x,x,25
COc1cccc(Cn2cnc(-c3ccccc3OC)c2-c2cccs2)c1,u,u,x,x,x,-3
COc1ccc(-c2cnc(C)o2)cc1S(=O)(=O)Nc1ccc(F)cc1F,-22%,1%,x,x,x,x
COc1ccc(OC)c(NC(=O)Cn2cc(C(=O)c3cccs3)c3ccccc32)c1,18µM*,u,x,x,x,x
COc1cc(NC(=O)C2=CC(c3cccs3)=NS(=O)(=O)N2C)cc(OC)c1OC,u,u,6%,2%,2%,17
O=C(Nc1ccccc1N1CCCC1)c1cc(S(=O)(=O)N2CCOCC2)ccc1Cl,u,u,-1%,1%,-3%,-14
O=C(NCCc1ccc(Cl)cc1)c1ccc(CS(=O)(=O)Cc2ccccc2F)o1,21µM*,u,x,-26%,x,x
CSc1cccc(Nc2cc(C(=O)NC3CCCCC3)c3ccccc3n2)c1,-25%,u,x,x,x,x
CC1=NN(Cc2ccccc2)C(=O)C1C(c1ccncc1)C(C#N)C#N (centres undefined),u,u,0%,u,-2%,-12
CC(=O)C[C@H]1c2cc(C(F)(F)F)ccc2S(=O)(=O)N1c1ccc(N(C)C)cc1,15µM*,7.9µM*,17%,x,-12%,21
Cc1ccc(NC(=O)CN2CCN(C)CC2)cc1S(=O)(=O)N1CCOCC1,-3%,14%,-1%,8%,-7%,7
Cc1nn2c(=O)cc(COc3ccc(/C=C(\C#N)C(=O)Nc4ccc(F)cc4)cc3)nc2s1,4%,-13%,x,x,x,x
CCOC(=O)N1CCN(Cc2nc3cc(NC(=O)c4ccccc4[N+](=O)[O-])ccc3n2C(C)C)CC1,16µM*,16µM*,x,x,x,x
Cc1ccc(C(=O)N2CCN(c3cccc(C)c3C)CC2)cc1S(=O)(=O)N1CCOCC1,23µM*,16µM*,u,2%,11%,-2

# From PubChem BioAssay
